The sample as a whole holds a higher share of hits than the screen did.
JMJD2E inh: JMJD2E (human) inhibition | JMJD2E catalytic domain, FDH-coupled NADH fluorescence (FDH is formaldehyde dehydrogenase) | Potency, µM (top dose mostly 57.1 µM), inactives show top-dose activity change, negative = inhibition, hits mostly inhibitors | 230,000 tested, 1.6% active | AID 2147; active = well fitted inhibition curve with a large enough effect, not every such curve was filed as active; inconclusive = small, poorly fitted or top-dose-only effect, or another doubt; inactive = no such curve, though single readings can be large or run the other way;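 note: 0% = wells with enzyme and -100% = buffer wells without enzyme; nearly all actives have a fitted effect of over 50% in size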
BLM helicase inh: inhibitors of human Bloom syndrome helicase BLM | P54132 | recombinant BLM DNA unwinding, fluorescence dequenching | Potency, µM (doses to about 56.1 µM), for inactives: at the highest dose activity change, negative = inhibition, hits mostly inhibitors | 350,000 tested, 0.2% active;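 note: plate controls were vehicle for no effect and no enzyme for full effect; nearly all actives have a fitted effect of over 35% in size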
RECQ1 inh-1: inhibitors of human RECQ1 DNA helicase. RECQ1 DNA unwinding, red fluorescence kinetic read. 240,000 tested, 0.54% active. AID 2549. Potency, µM (series often up to 57.3 µM), for the others: at the top dose activity, negative = inhibition, usual class: inhibitors. P46063;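 note: plate controls were vehicle for no effect and no enzyme for full effect; nearly all actives have a fitted effect of over 30% in size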
Target sequence (P46063 whole entry, looked up): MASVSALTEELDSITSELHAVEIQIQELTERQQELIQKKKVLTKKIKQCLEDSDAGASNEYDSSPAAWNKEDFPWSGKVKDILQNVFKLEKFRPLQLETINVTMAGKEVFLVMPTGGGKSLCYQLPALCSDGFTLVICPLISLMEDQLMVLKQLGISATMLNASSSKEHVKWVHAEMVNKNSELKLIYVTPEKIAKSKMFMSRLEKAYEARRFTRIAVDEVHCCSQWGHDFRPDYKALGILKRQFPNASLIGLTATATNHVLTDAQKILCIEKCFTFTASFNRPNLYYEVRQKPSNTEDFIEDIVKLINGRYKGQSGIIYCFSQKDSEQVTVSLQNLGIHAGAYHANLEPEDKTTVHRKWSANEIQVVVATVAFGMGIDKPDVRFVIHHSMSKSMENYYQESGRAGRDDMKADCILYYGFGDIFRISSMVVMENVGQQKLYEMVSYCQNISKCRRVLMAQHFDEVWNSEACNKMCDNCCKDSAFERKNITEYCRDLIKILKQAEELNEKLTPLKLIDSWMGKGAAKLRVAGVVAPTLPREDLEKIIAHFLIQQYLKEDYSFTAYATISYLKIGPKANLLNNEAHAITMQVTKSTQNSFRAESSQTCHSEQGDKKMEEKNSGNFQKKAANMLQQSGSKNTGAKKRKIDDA
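50 nM RECQ1T1 preincubated 15 min with compound in Tris pH 8.0 buffer with MgCl2, DTT, Tween-20 and 2.5 ug/ml poly(dI-dC); started with 200 nM TAMRA/BHQ-2 forked duplex and 2 mM ATP. Unwinding read as fluorescence (525/598 nm), two reads 2 h apart.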
GCN5L2 inh: inhibitors of human GCN5L2 histone acetyltransferase; GCN5L2 HAT assay, ThioGlo1 CoA-SH fluorescence; Potency, µM (top dose mostly 58.9 µM), inactives show top-dose activity change, negative = inhibition, actives largely listed as inhibitors; 390,000 tested, 0.21% active
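GCN5L2 (20 nM) in 50mM HEPES pH 7.5, 0.1mM EDTA, 0.01% Tween-20 preincubated 15 min with compounds at room temperature. Reaction started with H3(1-25) 75uM, acetyl-CoA 70uM, ThioGlo1 50uM; CoA-thiol fluorescence (Ex340/Em540) read at 0 and 20 min.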
L3MBTL1 block: L3MBTL1 (human) inhibition; Potency, µM (doses to about 57.1 µM), for inactives: at the top dose activity, negative = inhibition, usual class: inhibitors; 230,000 tested, 0.66% active; AlphaScreen L3MBTL1–H3K9me1 peptide binding; AID 485360; note: nearly all actives have a fitted effect of over 60% in size
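Read-out is AlphaScreen signal from streptavidin donor and nickel chelate acceptor beads (10 ug/mL final each) bridging L3MBTL1 (50 nM) and biotinylated K9-monomethylated H3(1-15) peptide (75 nM), after 30 min compound exposure at room temperature.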
APE1 inh: inhibitors of human APE1 endonuclease; P27695; recombinant APE1, TAMRA/BHQ-2 abasic DNA cleavage fluorescence; Potency, µM (doses to about 65.8 µM), inactives show top-dose activity change, negative = inhibition, hits mostly inhibitors; 350,000 tested, 0.35% active; AID 2517;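 note: plate controls were vehicle for no effect and reference inhibitor for full effect; nearly all actives have a fitted effect of over 55% in size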
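Compound pre-exposure to 0.75 nM APE1, 15 min at ambient temperature. Reaction initiated with 50 nM TAMRA/BHQ-2 THF substrate, read immediately in kinetic mode, 525 nm excitation, 598 nm emission.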
RECQ1 conf: confirmation of human RECQ1 helicase inhibitors; RECQ1 helicase DNA unwinding, fluorescence; Potency, µM (series often up to 229 µM), for inactives: at the top dose activity change, negative = inhibition, actives largely listed as inhibitors; shares compounds with RECQ1 inh-1; 610 tested, 28% active; note: nearly all actives have a fitted effect of over 45% in size
ADP FP counter: displaces ADP in a fluorescence polarization counter-screen for RECQ1 hits. Potency, µM (series often up to 228 µM), without a hit: at the highest dose activity change, negative = inhibition, hits mostly inhibitors. shares compounds with RECQ1 inh-1. AID 2711. ADP fluorescence polarization displacement counterscreen. 530 tested, 27% active; note: nearly all actives have a fitted effect of over 45% in size
RECQ1 inh-2: RECQ1 helicase inhibition confirmed, round 2; shares compounds with RECQ1 inh-1; recombinant RECQ1 DNA unwinding, red fluorescence; Potency, µM (series often up to 119 µM), for the others: top-dose activity, negative = inhibition, actives largely listed as inhibitors; 1,100 tested, 15% active; note: nearly all actives have a fitted effect of over 50% in size
An asterisk follows results filed as active; i = inactive; ? = inconclusive; . = not tested or not shown; [ ] = remark or other dose. Unless noted, calls come from the whole dose curve; as a rule, active = well fitted curve in the direction sought with a large enough effect; inconclusive = small, poorly fitted or top-dose-only effect, or another doubt; inactive = no such curve, though single readings can be large; an effect the other way counts as inactive or inconclusive. Unless noted, % is set by controls: 0 for no effect and ±100 for the full control effect; potency is the fitted concentration of half-maximal effect.

SMILES	JMJD2E inh	BLM helicase inh	RECQ1 inh-1	GCN5L2 inh	L3MBTL1 block	APE1 inh	RECQ1 inh-2	others
O=c1c(-c2ccc3c(c2)OCCO3)coc2cc(O)cc(O)c12	?	?	-1%	?	-6%	4%	.
Cc1nn(-c2ccccc2)c2c1C(c1cccs1)C(C#N)=C(N)O2 (centres undefined)	-23%	-5%	7%	-11%	.	4%	.
COc1ccc(Cn2ccc3nc(C)c(C(=O)Nc4cc(C)cc(C)c4)cc3c2=O)cc1	.	-2%	.	-9%	.	.	.
O=C(O)c1ccccc1-c1ccc(/C=C/c2cc(C(F)(F)F)[nH]c(=O)n2)o1	?	-3%	?	0%	-17%	0%	79µM*
COc1cccc(C2CN(c3ccc(F)cc3F)N=C2c2cccs2)c1OC (centres undefined)	?	-5%	-7%	-12%	131%	-7%	.
OCC1OC(C#Cc2ccccc2)C=CC1O (centres undefined)	.	2%[12.4 µM]	13%[11.5 µM]	.	.	-4%[12.4 µM]	.
COc1ccc(NC(=O)C(C)Sc2nnc3c4c(nc(-c5ccc(OC)cc5)n23)CC(C)(C)OC4)cc1 (centres undefined)	-11%	2%	-15%	-1%	-8%	2%	.
Cc1cc2nc(-c3ccc[nH]c3=O)n(Cc3ccc(F)cc3)c2cc1C	.	-5%	.	-17%	.	-1%	.
COCCCn1c(=O)/c(=C\c2ccc(OC(F)F)c(OC)c2)s/c1=C(/C#N)C(=O)NCCOC	4%	-3%	12%	-3%	15%	14%	.
Nc1cccc(Oc2ccc3c(c2)C(=O)NC3=O)c1	.	1%	.	-4%	2%[2.29 µM]	-13%	.
O=C(N=c1ccn(-c2nc3ccccc3nc2NS(=O)(=O)c2ccc(Cl)cc2)cc1)c1cccs1	?	-10%	?	-4%	.	-9%	-23%
CCn1c(CSc2nnc(-c3ccncc3)n2CCOC)nc2cc(C(=O)O)ccc21	-4%	-10%	22µM*	-4%	6%	-8%	-178%	RECQ1 conf=56µM*;ADP FP counter=4.5µM*
COc1ccc(C2c3c(n(C)c4ccccc34)C(=O)N2CC(=O)Nc2ccc(C)c(Cl)c2)cc1 (centres undefined)	.	-7%	.	-9%	.	.	.
COc1ccc(CNCC(O)(c2ccc(Cl)cc2)c2ccc(Cl)cc2)cc1OC	7%	-14%	14µM*	5%	-4%	-2%	.	RECQ1 conf=?;ADP FP counter=22µM*
Cc1ccccc1Nc1oc(-c2ccccc2)nc1CCc1ccccc1	5%	0%	i	.	.	-1%	.
CCCn1c(-c2ccc(F)cc2)nc2c(NCCCCN(CC)CC)nc(C)nc21	?	-4%	i	.	.	?	.
CCOc1cccc(OCCOc2ccccc2[N+](=O)[O-])c1	-12%	-11%	?	-20%	25%	-5%	-10%
Cc1ccc2c(c1)N(C(=O)N1CCC(C(=O)NCc3ccco3)CC1)CC(C)O2 (centres undefined)	.	0%	.	-3%	.	.	.
CN(Cc1ccco1)S(=O)(=O)c1ccc2c(c1)CCN2C(=O)CCC(=O)O	2%	1%	-6%	1%	6%	5%	.	RECQ1 conf=3%;ADP FP counter=0%

High-throughput results from PubChem.
